For twelve compounds, outcome and AC50 results are on record in PubChem BioAssay (EPA / NIEHS).

For experiment [1], the target named is human Casein Kinase 1-delta (CK1D), CSNK1D (gene 1453) (UniProt P48730). As to the kind of experiment: NVS_ENZ_hCK1D: NovaScreen (NVS) Enzymatic Assay for human Casein Kinase 1-delta (CK1D) (AID 2283148). Put shortly:
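Recombinant human CK1-delta, cell-free; fluorescent substrate with electrophoretic mobility-shift separation of product, read 1 h after dosing. Single 25 uM duplicate screen, then concentration-response up to 50 uM; loss of signal vs DMSO.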

Experiment [2] deals with human Colony Stimulating Factor 1 Receptor (CSF1R), CSF1R (gene 1436) (UniProt P07333). As to the kind of experiment: NVS_ENZ_hCSF1R: NovaScreen (NVS) Enzymatic Assay for human Colony Stimulating Factor 1 Receptor (CSF1R) (AID 2283150). In short, it runs like this:
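Cell-free recombinant human CSF1R kinase with fluorescent substrate, product separated by electrophoretic mobility shift; read 1 h after dosing. Primary screen at 25 uM in duplicate, actives then in concentration-response up to 50 uM, relative to DMSO.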

Experiment [3] deals with human Ephrin type-B Receptor 2 (EphB2), EPHB2 (gene 2048) (UniProt P29323). Nature of the experiment: NVS_ENZ_hEphB2: NovaScreen (NVS) Enzymatic Assay for human Ephrin type-B Receptor 2 (EphB2) (AID 2283156). In short, it runs like this: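 Recombinant kinase with fluorescent substrate, product separated by electrophoretic mobility shift, read 1 h after dosing. Duplicate 25 uM screen, then singleton concentration-response to 50 uM max; loss of signal versus DMSO.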

The target in experiment [4] is human FYN Proto-Oncogene, Src family Tyrosine Kinase (Fyn), FYN (gene 2534) (UniProt P06241). Nature of the experiment: NVS_ENZ_hFyn: NovaScreen (NVS) Enzymatic Assay for human FYN Proto-Oncogene, Src family Tyrosine Kinase (Fyn) (AID 2283161). Put shortly: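 Recombinant enzyme with fluorescent substrate, product separated by electrophoretic mobility shift; read 1 h after dosing. Duplicate 25 uM single-point screen, actives retested in concentration series; loss of signal vs DMSO.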

In experiment [5] the target is human Ephrin type-A Receptor 2 (EphA2), EPHA2 (gene 1969) (UniProt P29317). As to the kind of experiment: NVS_ENZ_hEphA2: NovaScreen (NVS) Enzymatic Assay for human Ephrin type-A Receptor 2 (EphA2) (AID 2283155). In short, it runs like this: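 Cell-free recombinant EphA2 kinase with specific substrate, 1 h, fluorescence with electrophoretic mobility-shift separation of substrate and product. Primary screen at 25 uM in duplicate; hits retested in singleton concentration-response up to 50 uM, referenced to DMSO.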

Experiment [6] addresses human Ephrin type-A Receptor 1 (EphA1), EPHA1 (gene 2041) (UniProt P21709). Nature of the experiment: NVS_ENZ_hEphA1: NovaScreen (NVS) Enzymatic Assay for human Ephrin type-A Receptor 1 (EphA1) (AID 2283158).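 Further: activity is signal loss versus DMSO meaning EphA1 kinase inhibition.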 Put shortly: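 Here the EphA1 protein is recombinant and the substrate fluorescent, with electrophoretic separation before fluorescence detection at 1 hour. Signal loss against DMSO defines activity; plate controls included; follow-up concentration series reach 50 uM.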

Experiment [7] concerns the target human Dual Specificity Protein Phosphatase 3 (DUSP3), DUSP3 (gene 1845) (UniProt P51452). Nature of the experiment: NVS_ENZ_hDUSP3: NovaScreen (NVS) Enzymatic Assay for human Dual Specificity Protein Phosphatase 3 (DUSP3) (AID 2283152).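 Further: phosphatase activity of recombinant human DUSP3 on a fluorogenic substrate without cells.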 In short, it runs like this:
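Cell-free assay with recombinant human DUSP3 and fluorogenic substrate, read by fluorescence intensity. Primary screen ran duplicate at 25 uM; actives followed up in concentration series; loss of signal versus DMSO scored.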

Experiment [8] has as its target human Esterase Plasma (ES), BCHE (gene 590) (UniProt P06276). Nature of the experiment: NVS_ENZ_hES: NovaScreen (NVS) Enzymatic Assay for human Esterase Plasma (ES) (AID 2283157). Put shortly:
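Esterase from human plasma, cell-free, colorimetric absorbance read 0.25 h after dosing. Screened at 25 uM in duplicate, with threshold-passing chemicals run in concentration-response up to 50 uM; loss of signal fitted versus DMSO.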

For experiment [9], the target named is human Aurora Kinase A - serine/threonine-protein Kinase 6 (AurA), AURKA (gene 6790) (UniProt O14965). Nature of the experiment: NVS_ENZ_hAurA: NovaScreen (NVS) Enzymatic Assay for human Aurora Kinase A - serine/threonine-protein Kinase 6 (AurA) (AID 2283142). Put shortly: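 Cell-free enzymatic assay with human Aurora A, 1 hour after dosing. Fluorescent substrate turnover detected after electrophoretic mobility shift separation of substrate and product. Screened at 25 uM, actives retested in concentration-response up to 50 uM.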

In the next experiment the target is CDK2 (gene 1017) (UniProt P24941). Nature of the experiment: NVS_ENZ_hCDK2: NovaScreen (NVS) Enzymatic Assay for human Cyclin-Cependent Kinase 2 (CDK2) (AID 2283144). In short, it runs like this:
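Cell-free recombinant human CDK2 with fluorescent substrate, product separated by electrophoretic mobility shift; 1 hr read. Primary screen at 25 uM in duplicate, actives retested in concentration-response up to 50 uM; loss of signal versus DMSO.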

Experiment [10] concerns the target Glycogen synthase kinase-3 beta (Homo sapiens) (UniProt P49841). Nature of the experiment: NVS_ENZ_hGSK3b: NovaScreen (NVS) Enzymatic Assay for human Glycogen Synthase Kinase-3 beta (GSK3b) (AID 2283165). In short, it runs like this: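 Recombinant enzyme with specific fluorescent substrate, 1 h, product separated by electrophoretic mobility shift. Primary duplicate screen at 25 uM; actives (e.g. 30% inhibition) followed in singleton concentration-response to 50 uM. Signal loss fitted versus DMSO.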

Experiment [11] addresses human Janus Kinase 2 (Jak2), JAK2 (gene 3717) (UniProt O60674). As to the kind of experiment: NVS_ENZ_hJak2: NovaScreen (NVS) Enzymatic Assay for human Janus Kinase 2 (Jak2) (AID 2283169). In short, it runs like this:
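Cell-free recombinant human JAK2 enzyme activity assay, fluorescence/electrophoretic mobility shift read 1 h after dosing. Screened in duplicate at 25 uM, then concentration-response up to 50 uM; activity as signal loss relative to DMSO.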

In experiment [12] the target is human Epidermal Growth Factor Receptor (EGFR), EGFR (gene 1956) (UniProt P00533). Nature of the experiment: NVS_ENZ_hEGFR: NovaScreen (NVS) Enzymatic Assay for human Epidermal Growth Factor Receptor (EGFR) (AID 2283151). In short, it runs like this: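 Cell-free kinase assay, fluorescence plus electrophoretic mobility shift separating substrate and product, read 1 hour after dosing; loss of signal vs DMSO. Duplicate screen at 25 uM, then concentration-response to 50 uM.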

The target of experiment [13] is Histone deacetylase 3 (Homo sapiens) (UniProt O15379). Nature of the experiment: NVS_ENZ_hHDAC3: NovaScreen (NVS) Enzymatic Assay for human Histone Deacetylase 3 (HDAC3) (AID 2283163). Put shortly:
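Recombinant human HDAC3 with fluorescent substrate, 1 h after dosing; product separated from substrate by electrophoretic mobility shift and read by fluorescence. Primary screen at 25 uM in duplicate; actives (e.g. ≥30% inhibition) retested in concentration-response up to 50 uM.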

Experiment [14] has as its target human Elastase, ELANE (gene 1991) (UniProt P08246). Nature of the experiment: NVS_ENZ_hElastase: NovaScreen (NVS) Enzymatic Assay for human Elastase (AID 2283153). Put shortly: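 Cell-free elastase from human neutrophils, 1.5 h after dosing, activity read by absorbance. Primary screen in duplicate at 25 uM; hits (e.g., 30% inhibition) rerun in singleton concentration-response up to 50 uM, fitted versus DMSO.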

The target of experiment [15] is human Fibroblast Growth Factor Receptor 1 (FGFR1), FGFR1 (gene 2260) (UniProt P11362). Nature of the experiment: NVS_ENZ_hFGFR1: NovaScreen (NVS) Enzymatic Assay for human Fibroblast Growth Factor Receptor 1 (FGFR1) (AID 2283159). In short, it runs like this:
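Cell-free recombinant kinase with fluorescent substrate, product separated by electrophoretic mobility shift; read 1 hour after dosing, loss of signal relative to DMSO. Initial screen in duplicate at 25 uM, actives followed in concentration series.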

Experiment [16] addresses human IkappaB Kinase alpha (IKKa), CHUK (gene 1147) (UniProt O15111). Nature of the experiment: NVS_ENZ_hIKKa: NovaScreen (NVS) Enzymatic Assay for human IkappaB Kinase alpha (IKKa) (AID 2283167). In short, it runs like this:
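Cell-free recombinant human IKKa with fluorescent substrate, product separated by electrophoretic mobility shift; read 1 hour after dosing. Primary screen duplicate at 25 uM, actives then concentration-response up to 50 uM; loss of signal relative to DMSO.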

Inconclusive results are not listed. Activity calls are given as the source filed them. How the source made its calls: active means hit-call score of the fitted dose curve at least 0.9, where 1 is the maximum; inconclusive means response in the unintended direction; inactive means score below 0.9.

human Aurora Kinase A - serine/threonine-protein Kinase 6 (AurA), AURKA (gene 6790), sequence (O14965 whole entry, looked up): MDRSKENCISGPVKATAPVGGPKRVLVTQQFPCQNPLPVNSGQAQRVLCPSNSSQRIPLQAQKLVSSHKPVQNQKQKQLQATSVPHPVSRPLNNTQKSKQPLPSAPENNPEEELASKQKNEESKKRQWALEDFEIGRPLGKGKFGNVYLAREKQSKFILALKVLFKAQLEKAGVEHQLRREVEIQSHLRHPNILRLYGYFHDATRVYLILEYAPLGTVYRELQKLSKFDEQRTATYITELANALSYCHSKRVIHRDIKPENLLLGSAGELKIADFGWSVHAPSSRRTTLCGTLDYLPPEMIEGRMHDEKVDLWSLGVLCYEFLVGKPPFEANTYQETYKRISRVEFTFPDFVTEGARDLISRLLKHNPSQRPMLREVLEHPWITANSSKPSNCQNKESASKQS
human Colony Stimulating Factor 1 Receptor (CSF1R), CSF1R (gene 1436), sequence (P07333 whole entry, looked up): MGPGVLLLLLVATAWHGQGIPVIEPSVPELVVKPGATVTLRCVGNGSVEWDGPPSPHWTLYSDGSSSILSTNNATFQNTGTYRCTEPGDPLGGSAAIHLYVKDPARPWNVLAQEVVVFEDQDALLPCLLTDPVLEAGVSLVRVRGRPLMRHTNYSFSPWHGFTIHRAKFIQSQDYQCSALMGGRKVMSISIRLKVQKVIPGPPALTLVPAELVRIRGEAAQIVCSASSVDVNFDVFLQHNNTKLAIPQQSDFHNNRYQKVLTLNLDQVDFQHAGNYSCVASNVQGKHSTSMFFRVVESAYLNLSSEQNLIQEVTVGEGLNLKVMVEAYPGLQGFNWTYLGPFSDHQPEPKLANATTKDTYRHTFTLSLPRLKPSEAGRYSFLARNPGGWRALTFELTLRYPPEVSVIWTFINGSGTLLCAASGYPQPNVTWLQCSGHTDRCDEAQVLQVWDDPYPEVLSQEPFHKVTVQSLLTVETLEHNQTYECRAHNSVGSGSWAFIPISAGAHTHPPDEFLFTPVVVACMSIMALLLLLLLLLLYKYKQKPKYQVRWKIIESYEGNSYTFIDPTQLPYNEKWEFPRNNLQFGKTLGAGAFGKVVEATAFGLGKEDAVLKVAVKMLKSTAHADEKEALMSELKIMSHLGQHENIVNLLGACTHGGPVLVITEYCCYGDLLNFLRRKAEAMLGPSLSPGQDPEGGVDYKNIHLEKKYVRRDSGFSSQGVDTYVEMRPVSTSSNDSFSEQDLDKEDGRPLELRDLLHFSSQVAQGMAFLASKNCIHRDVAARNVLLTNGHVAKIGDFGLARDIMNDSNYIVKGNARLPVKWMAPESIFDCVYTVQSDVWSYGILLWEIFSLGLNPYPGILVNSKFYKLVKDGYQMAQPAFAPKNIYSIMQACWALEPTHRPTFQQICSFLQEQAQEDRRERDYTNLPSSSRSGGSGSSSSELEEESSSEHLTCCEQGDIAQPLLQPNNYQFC
human Dual Specificity Protein Phosphatase 3 (DUSP3), DUSP3 (gene 1845), sequence (P51452 whole entry, looked up): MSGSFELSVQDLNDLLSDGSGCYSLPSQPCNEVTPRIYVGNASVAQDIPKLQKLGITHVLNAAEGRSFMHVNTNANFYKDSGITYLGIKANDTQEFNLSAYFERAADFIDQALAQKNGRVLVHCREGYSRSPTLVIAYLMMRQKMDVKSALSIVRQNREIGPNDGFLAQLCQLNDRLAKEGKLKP
Glycogen synthase kinase-3 beta (Homo sapiens), sequence (P49841 whole entry, looked up): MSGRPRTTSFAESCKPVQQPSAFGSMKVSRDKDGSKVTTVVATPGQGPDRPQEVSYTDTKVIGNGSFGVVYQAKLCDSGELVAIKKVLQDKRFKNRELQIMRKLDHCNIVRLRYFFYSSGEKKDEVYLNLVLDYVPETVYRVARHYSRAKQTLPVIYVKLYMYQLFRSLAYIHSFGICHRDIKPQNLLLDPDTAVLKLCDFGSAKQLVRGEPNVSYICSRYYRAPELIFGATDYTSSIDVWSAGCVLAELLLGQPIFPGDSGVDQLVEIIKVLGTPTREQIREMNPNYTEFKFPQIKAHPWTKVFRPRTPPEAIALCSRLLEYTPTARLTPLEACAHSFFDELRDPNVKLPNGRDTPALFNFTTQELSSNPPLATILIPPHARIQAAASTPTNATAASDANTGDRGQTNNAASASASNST
human Ephrin type-A Receptor 1 (EphA1), EPHA1 (gene 2041), sequence (P21709 whole entry, looked up): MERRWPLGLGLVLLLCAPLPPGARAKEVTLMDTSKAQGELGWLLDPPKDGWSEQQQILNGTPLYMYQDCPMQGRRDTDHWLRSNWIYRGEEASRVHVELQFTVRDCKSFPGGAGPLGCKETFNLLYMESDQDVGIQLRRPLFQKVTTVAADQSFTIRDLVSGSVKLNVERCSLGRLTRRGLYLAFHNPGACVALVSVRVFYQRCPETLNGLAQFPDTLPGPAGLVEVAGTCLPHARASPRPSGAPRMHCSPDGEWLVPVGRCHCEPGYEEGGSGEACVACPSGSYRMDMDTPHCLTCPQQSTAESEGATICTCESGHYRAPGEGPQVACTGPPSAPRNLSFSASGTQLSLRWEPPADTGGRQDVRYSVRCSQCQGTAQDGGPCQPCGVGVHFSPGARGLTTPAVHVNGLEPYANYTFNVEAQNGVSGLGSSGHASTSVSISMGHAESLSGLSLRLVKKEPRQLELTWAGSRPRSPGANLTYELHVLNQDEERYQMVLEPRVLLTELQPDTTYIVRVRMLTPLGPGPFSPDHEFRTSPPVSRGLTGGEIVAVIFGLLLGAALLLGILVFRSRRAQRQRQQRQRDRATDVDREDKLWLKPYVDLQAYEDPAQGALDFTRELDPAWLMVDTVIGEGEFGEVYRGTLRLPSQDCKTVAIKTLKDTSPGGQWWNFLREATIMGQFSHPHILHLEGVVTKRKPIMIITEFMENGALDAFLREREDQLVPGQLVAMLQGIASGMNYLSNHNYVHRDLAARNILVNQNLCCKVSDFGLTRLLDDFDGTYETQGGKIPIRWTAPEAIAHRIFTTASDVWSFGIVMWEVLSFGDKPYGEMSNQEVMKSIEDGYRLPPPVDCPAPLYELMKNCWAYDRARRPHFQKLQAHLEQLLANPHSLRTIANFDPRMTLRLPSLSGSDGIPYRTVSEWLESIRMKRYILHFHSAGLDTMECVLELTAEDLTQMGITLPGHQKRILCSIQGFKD
human Casein Kinase 1-delta (CK1D), CSNK1D (gene 1453), sequence (P48730 whole entry, looked up): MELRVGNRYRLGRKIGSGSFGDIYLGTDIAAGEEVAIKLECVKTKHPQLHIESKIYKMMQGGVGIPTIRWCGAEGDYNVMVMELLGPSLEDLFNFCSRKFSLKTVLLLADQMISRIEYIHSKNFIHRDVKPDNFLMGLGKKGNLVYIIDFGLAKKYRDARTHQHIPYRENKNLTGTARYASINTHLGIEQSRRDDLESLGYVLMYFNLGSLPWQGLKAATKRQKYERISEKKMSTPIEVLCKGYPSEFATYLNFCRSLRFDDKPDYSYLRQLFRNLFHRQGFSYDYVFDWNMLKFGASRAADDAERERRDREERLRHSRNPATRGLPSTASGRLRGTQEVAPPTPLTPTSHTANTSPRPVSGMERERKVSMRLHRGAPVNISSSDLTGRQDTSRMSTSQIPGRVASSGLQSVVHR
human Esterase Plasma (ES), BCHE (gene 590), sequence (P06276 whole entry, looked up): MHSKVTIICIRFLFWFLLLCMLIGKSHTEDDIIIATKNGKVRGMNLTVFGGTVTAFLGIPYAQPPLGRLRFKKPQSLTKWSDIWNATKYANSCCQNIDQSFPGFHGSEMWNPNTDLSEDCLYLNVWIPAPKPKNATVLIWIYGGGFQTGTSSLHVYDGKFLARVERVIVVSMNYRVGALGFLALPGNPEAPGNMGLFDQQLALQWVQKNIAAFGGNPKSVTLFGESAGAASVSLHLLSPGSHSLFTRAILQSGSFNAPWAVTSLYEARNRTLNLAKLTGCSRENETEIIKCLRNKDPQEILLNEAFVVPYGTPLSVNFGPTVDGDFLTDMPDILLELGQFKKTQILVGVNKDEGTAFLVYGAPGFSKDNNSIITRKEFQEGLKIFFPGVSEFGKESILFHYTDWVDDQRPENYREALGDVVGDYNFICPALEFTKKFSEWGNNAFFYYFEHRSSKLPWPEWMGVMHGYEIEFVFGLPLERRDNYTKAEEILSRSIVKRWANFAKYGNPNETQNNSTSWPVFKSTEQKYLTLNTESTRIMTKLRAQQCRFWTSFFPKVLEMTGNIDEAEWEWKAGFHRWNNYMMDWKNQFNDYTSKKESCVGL
human FYN Proto-Oncogene, Src family Tyrosine Kinase (Fyn), FYN (gene 2534), sequence (P06241 whole entry, looked up): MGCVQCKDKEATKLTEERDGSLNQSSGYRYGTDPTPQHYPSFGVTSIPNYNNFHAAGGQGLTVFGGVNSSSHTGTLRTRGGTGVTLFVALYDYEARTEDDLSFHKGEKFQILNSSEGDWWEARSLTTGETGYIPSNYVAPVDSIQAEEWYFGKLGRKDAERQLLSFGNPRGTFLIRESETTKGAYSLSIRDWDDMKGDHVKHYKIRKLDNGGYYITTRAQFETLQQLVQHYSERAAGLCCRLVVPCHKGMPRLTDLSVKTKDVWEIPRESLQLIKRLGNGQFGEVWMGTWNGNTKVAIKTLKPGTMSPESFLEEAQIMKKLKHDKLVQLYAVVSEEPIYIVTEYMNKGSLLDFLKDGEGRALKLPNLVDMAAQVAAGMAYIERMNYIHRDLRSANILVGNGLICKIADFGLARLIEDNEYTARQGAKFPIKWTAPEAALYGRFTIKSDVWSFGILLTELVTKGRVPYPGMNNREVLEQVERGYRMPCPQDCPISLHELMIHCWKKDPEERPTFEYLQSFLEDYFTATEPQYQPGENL
Histone deacetylase 3 (Homo sapiens), sequence (O15379 whole entry, looked up): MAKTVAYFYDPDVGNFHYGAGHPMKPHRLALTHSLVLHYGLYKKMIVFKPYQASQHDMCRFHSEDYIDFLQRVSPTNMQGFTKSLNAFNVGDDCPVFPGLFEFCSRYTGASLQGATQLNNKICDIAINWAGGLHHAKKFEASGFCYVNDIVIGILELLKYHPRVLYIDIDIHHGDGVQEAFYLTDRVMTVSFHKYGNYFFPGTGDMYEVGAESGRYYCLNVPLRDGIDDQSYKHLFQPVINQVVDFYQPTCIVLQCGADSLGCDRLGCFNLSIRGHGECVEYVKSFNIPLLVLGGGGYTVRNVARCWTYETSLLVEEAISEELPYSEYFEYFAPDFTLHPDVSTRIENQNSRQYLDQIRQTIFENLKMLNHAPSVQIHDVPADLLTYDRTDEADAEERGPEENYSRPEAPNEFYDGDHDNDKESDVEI

As to `Oc1ccc(C(c2ccc(O)cc2)(C(F)(F)F)C(F)(F)F)cc1`, the call in experiment [1], in experiment [2], in [3] and in experiment [4] was inactive.

Take `O=C(NC(=O)c1c(F)cccc1F)Nc1cc(Cl)c(OC(F)(F)C(F)F)c(Cl)c1`: the outcome in [1], in experiment [5] and in [6] was inactive.

For orientation: AC50 means the midpoint of the concentration-response curve, whichever way the signal moves. As for `CCCCCCCCCC[N+](C)(C)CCCCCCCCCC`, the half-maximal activity concentration (AC50) in experiment [7] was 26.3 µM (active); in experiment [8] it was 25 µM (active); in [6] it was 19.7 µM (active).

As for `CCCCCCCCOC(=O)c1ccccc1C(=O)OCCCCCCCC`, the compound was classed as inactive in [7].

For `CCCN(CCC)N=O`, the result (in [9]; with CDK2 (gene 1017); in experiment [1]; in [2]; in [8]; in experiment [10]) was inactive.

In the case of `CCCCCCCCCc1ccc(O)cc1`, the half-maximal activity concentration (AC50) in [7] was 13.2 µM (active). Further, the call in [6] was inactive.

In the case of `C1CC2OC2CC1C1CO1` (centres undefined), the call in experiment [2] and in [10] was inactive.

As for `CC(C)C(=O)OCC(C)(C)C(OC(=O)C(C)C)C(C)C` (centres undefined), the outcome in experiment [9], in experiment [10] and in experiment [11] was inactive.

Take `O=C(O)C(F)(F)C(F)(F)C(F)(F)C(F)(F)C(F)(F)F`: the compound was classed as inactive (with CDK2 (gene 1017); in experiment [12]; in experiment [13]; in [11]).

For the compound `O=NN(c1ccccc1)c1ccccc1`, the compound was classed as inactive in experiment [1].

In the case of `NS(=O)(=O)C(F)(F)C(F)(F)C(F)(F)C(F)(F)C(F)(F)C(F)(F)C(F)(F)C(F)(F)F`, the result in experiment [14] was inactive.

For `O=C(O)C(F)(F)C(F)(F)C(F)(F)C(F)(F)C(F)(F)C(F)(F)C(F)(F)C(F)(F)F`, the half-maximal activity concentration (AC50) in [9] is 13.1 µM (active). Moreover, the call in experiment [1], in [2], in experiment [12], in experiment [6], in experiment [15] and in experiment [4] was inactive. Further, the call in [10] and in experiment [16] was inactive.
